Screening results (PubChem BioAssay)
Hits are enriched below; roughly 19% of the tested compounds scored in any of these assays.
S-ASM inh – inhibitors of human secretory acid sphingomyelinase | P17405 | placental ASM, HMU-PC fluorogenic substrate, 60 min | Potency, µM (highest dose often 57.5 µM), for inactives: at the top dose activity change, negative = inhibition, hits mostly inhibitors | 340,000 tested, 0.006% active; also: potency is read from the fitted curve at half-maximal effect
Target sequence (P17405 47-631 limits assumed): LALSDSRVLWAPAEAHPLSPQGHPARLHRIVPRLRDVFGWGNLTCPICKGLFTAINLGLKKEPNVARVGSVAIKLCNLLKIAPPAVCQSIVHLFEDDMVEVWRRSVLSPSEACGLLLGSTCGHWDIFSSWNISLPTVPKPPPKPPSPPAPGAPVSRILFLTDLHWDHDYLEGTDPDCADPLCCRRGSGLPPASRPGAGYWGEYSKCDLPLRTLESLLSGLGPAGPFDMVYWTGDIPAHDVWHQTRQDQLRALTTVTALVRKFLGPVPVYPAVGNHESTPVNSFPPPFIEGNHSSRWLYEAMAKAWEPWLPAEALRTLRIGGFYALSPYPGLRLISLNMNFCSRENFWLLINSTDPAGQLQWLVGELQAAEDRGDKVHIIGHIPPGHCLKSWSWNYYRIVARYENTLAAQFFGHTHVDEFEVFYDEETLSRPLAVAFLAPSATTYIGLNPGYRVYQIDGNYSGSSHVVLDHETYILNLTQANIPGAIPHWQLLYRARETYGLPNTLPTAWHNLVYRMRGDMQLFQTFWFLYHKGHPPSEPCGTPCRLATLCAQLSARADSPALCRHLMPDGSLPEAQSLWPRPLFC
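Fluorogenic HMU-PC substrate (9 uM final) is turned over by placental ASM in 60 min at 37 C after a 10 min compound preincubation. Reaction ended by alkaline stop (pH 10), with fluorescence read at 386/447 nm.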
HepG2 tox – kills HepG2 cells in TGF-b inhibitor counter-screen. HepG2 CAGA-GFP viability, ATP luminescence, 18 h. Potency, µM (top dose mostly 46.1 µM), for the others: top-dose activity change, negative = cytotoxicity, most hits filed as cytotoxic. 410,000 tested, 0.76% active; also: potency is read from the fitted curve at half-maximal effect
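CellTiter-Glo luminescence gave cytotoxicity after 18 hours at 37 degrees C. The cells were HepG2 CAGA-GFP in 1% FBS DMEM, stimulated with 500 pg/mL TGF-beta after compound addition. %Activity was normalised to no-cell wells (complete cell-killing) and DMSO (no toxicity), and curves were fitted and classified.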
TDP1 cell noCPT – qHTS for Inhibitors of human tyrosyl-DNA phosphodiesterase 1 (TDP1): qHTS in cells in absence of CPT. 420,000 tested, 15% active. DT40 Tdp1-/- hTDP1 cells, no CPT, ATP luminescence, 48 h. Potency, µM (doses to about 46.2 µM), without a hit: at the highest dose activity change, negative = growth inhibition, most hits filed as inhibitors; also: potency is read from the fitted curve at half-maximal effect; % is scaled to controls: 0 for no effect and ±100 for the full control effect; nearly all actives have a fitted effect of over 55% in size
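Readout: luminescence from CellTiter-Glo after 30 min in the dark at RT. Cells: DT40 Tdp1-/- with stable hTDP1, 400/well. Exposure: compounds alone, ≥48 hr, 37 °C.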
TDP1 cell CPT – DT40-hTDP1 cell growth loss with CPT. 420,000 tested, 12% active. Potency, µM (highest dose often 46.2 µM), for inactives: at the top dose activity change, negative = growth inhibition, most hits filed as inhibitors. chicken DT40 Tdp1-/-;hTDP1 cells + 20 nM CPT, ATP luminescence, 48 h; also: potency is read from the fitted curve at half-maximal effect; % is scaled to controls: 0 for no effect and ±100 for the full control effect; nearly all actives have a fitted effect of over 55% in size
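Chicken DT40 Tdp1-/- cells stably complemented with human TDP1 were seeded at 400 cells/well in medium containing 20 nM camptothecin, exposed to pin-transferred compounds, and grown at 37 °C for at least 48 hr. Viability was read as ATP luminescence.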
IL-1B inflam inh – inflammasome signaling inhibition, IL-1 beta readout | activity change, % at 57.5 µM | AID 743279 | THP-1 LPS/ATP IL-1B secretion, AlphaLISA, 16 h; active compounds read low | 360,000 tested, 4.7% active; in the data active = activity change below about -50%; inconclusive = mostly about -30% to -49%; also: % is scaled to controls: 0 for no effect and ±100 for the full control effect
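Secreted IL-1B measured by AlphaLISA bead assay after 16 h compound exposure of THP-1 cells; compounds (final up to 57.5 uM) added 1 h before LPS (250 ng/mL) and ATP (1.25 mM) stimulation; lower signal means less secretion.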
TGFb SMAD3 inh – TGF-b pathway inhibition; HepG2 CAGA-GFP TGF-b/SMAD3 reporter, GFP fluorescence, 18 h; TGF-beta stimulated, 500 pg/mL final; Potency, µM (top dose mostly 46.1 µM), for the others: at the top dose activity, negative = inhibition, actives largely listed as inhibitors; 410,000 tested, 1.2% active; AID 588855; also: potency is read from the fitted curve at half-maximal effect; % is scaled to controls: 0 for no effect and ±100 for the full control effect; nearly all actives have a fitted effect of over 65% in size
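TGF-beta reporter screen: HEPG2 CAGA-GFP, 1% FBS, 500 pg/mL TGF-beta final, 18 h; per-cell GFP summed per well; curves fitted and categorized by class.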
Starred values were filed as active, the others as inactive; i = inactive; u = inconclusive; x = no result shown; ! = a repeat was not active; [ ] = dose if it differs, or a comment. Unless noted, calls follow the shape of the dose curve; as a rule, active = well fitted curve in the direction sought with a large enough effect; inconclusive = small, poorly fitted or top-dose-only effect, or another doubt; inactive = no such curve, though single readings can be large; an effect the other way counts as inactive or inconclusive.

SMILES	S-ASM inh	HepG2 tox	TDP1 cell noCPT	TDP1 cell CPT	IL-1B inflam inh	TGFb SMAD3 inh
O=S1(=O)CC(N2CCCCC2)CN1Cc1cn(Cc2cccc(Cl)c2)nn1 (stereo not drawn)	x	x	-14.2%	-11.0%	6.5	x
CC(C)C(=O)Nc1cccc(NC(=O)c2ccc(Cl)cc2Cl)c1	-2.8%	1.4%	u	-23.0%	-59.4*	0.6%
COCCN1CCN(C(=O)c2cnn(-c3nccc(-c4ccccc4OC)n3)c2-c2ccco2)CC1	x	x	-10.0%	-0.8%[9.04 µM]	x	x
COc1ccc(CCNC(=O)c2cc(-c3ccccc3)c(N3CCOCC3)s2)cc1OC	-8.9%	-3.4%	16.4µM*	20.6µM*	-11.3	3.2%
COc1cc(/C=C/C(=O)N2CCN(Cc3ccccc3)CC2)cc(OC)c1OC	-1.2%	-9.5%	18.4µM*	-72.8%	3.6	-19.6%
Oc1ccc2ccccc2c1CNc1ccc2ccccc2c1	-5.5%	-57.2%	u	-9.4%	-100.0*	u
O=c1c2cc(NC(=S)N3CCCC3)ccc2nc2n1CCCCC2	-1.7%	-4.1%	-23.0%	-10.9%	2.9	-1.3%
CC(NC(=O)c1ccco1)C(=O)N(C)Cc1ccc(C(F)(F)F)cc1 (stereo not drawn)	11.1%	-18.5%	u	-12.4%	-16.0	6.2%
O=C1CN(C(=O)COC(=O)c2ccc(C(F)(F)F)cc2)c2ccccc2N1	-1.9%	-0.3%	12.3%	-16.9%	26.8	12.1%
O=C(COC(=O)c1cccc(C(F)(F)F)c1)NCc1ccccc1	2.0%	15.4%	-25.4%	-18.8%	i	-8.6%
CCCOc1ccccc1C1NC(=O)NC(C)=C1C(=O)OCCOC (stereo not drawn)	-0.9%	8.7%	-21.9%	-7.6%	-13.1	16.1%
COc1cc2nc(N3CCN(c4cc(C)ccc4C)CC3)nc(N)c2cc1OC	-7.6%	11.2µM*	7.31µM*	8.2µM*	-97.2*	u
O=C(Nc1c(C(=O)N2CCN(c3ccccc3F)CC2)oc2ccccc12)c1ccccc1F	x	-28.7%	14.6µM*	13µM*	x	u
COCCOC(=O)C1=C(C)N(c2ccccc2)C(=O)NC1c1cccc([N+](=O)[O-])c1 (stereo not drawn)	-1.0%	-5.5%	u	u	-2.0	-8.7%
CCOc1ccccc1NC(=O)c1c(NC(=O)c2ccccc2)sc2c1CCCC2	x	-38.2%	u	4.11µM*	x	-24.0%
Cc1ccc(CC(=O)NCc2nc(-c3ccccc3)no2)cc1	x	-21.7%	-19.7%	1.0%	x	-15.7%
O=P(Cc1cccc2ccccc12)(c1ccccc1)c1ccccc1	3.8%	-24.0%	20.6µM*	u	-8.8	-6.7%
O=C(NC1CCCC1)c1ccc2c(c1)N(Cc1c(F)cccc1Cl)C(=O)c1ccccc1S2	x	1.7%	16.4µM*	16.4µM*	x	0.0%
COc1ccc(S(=O)(=O)N2CCCCC2)cc1NS(=O)(=O)c1cc(Cl)ccc1Cl	-0.2%	-19.5%	-16.9%	-1.8%	0.0	u
Oc1ccc(C2C[C@H]3CC[C@@H]2C3)cc1O (stereo partly drawn)	1.2%	-2.1%	u	11.6µM*	-23.0	-26.0%
C#CCN(C[C@@H]1[C@@H](OC(=O)NC2CCCC2)[C@@H](OC(=O)NC2CCCC2)Cn2c(=O)ccc(=O)n21)S(=O)(=O)c1ccc(C)cc1	x	-84.2%	2.31µM*	2.59µM*	-0.4	u
O=C(CCC(=O)Nc1cccc(Cl)c1)N/N=C/c1cc([N+](=O)[O-])ccc1O	-6.1%	-25.1%	u	u	154.5	-35.6%
COc1ccc(-c2c(C#Cc3ccsc3)c3cc(-c4ccc5cc[nH]c5c4)ccc3n2C)cc1	28.1%	0.0%	20.6µM*	u	11.3	-7.6%
CC1(C)CC2CC(C)(CN2S(=O)(=O)c2ccc(C(=O)Nc3cccc(S(=O)(=O)N4CCOCC4)c3)cc2)C1 (stereo not drawn)	-6.2%	-22.7%	5.8µM*	4.11µM*	-20.8	u
CCc1ccc(S(=O)(=O)N(C(=O)Oc2ccccc2)c2ccc3oc(C)c(C(=O)OC)c3c2)cc1	x	-11.1%	2.91µM*	3.66µM*	x	-8.3%
SMILES	S-ASM inh	HepG2 tox	TDP1 cell noCPT	TDP1 cell CPT	IL-1B inflam inh	TGFb SMAD3 inh
COc1ccccc1N1CCN(C(=O)c2cccc(S(=O)(=O)N3c4ccccc4CC3C)c2)CC1 (stereo not drawn)	-2.7%	-13.9%	u	23.1µM*	x	u
CN(C)c1ccc(NC(=O)c2ccc([N+](=O)[O-])cc2Cl)cc1	-5.1%	-4.9%	-22.0%	9.2%	-3.6	-2.8%
COC(=O)CSc1nc(N2CCOCC2)c2c(c1C#N)CC(C)(C)OC2	12.3%	2.3%	-24.6%	-0.3%	17.5	0.0%
CC(=O)C1N=NCC1c1ccccc1 (stereo not drawn)	-0.4%	-0.4%	-4.8%	1.5%	8.9	13.7%
COc1ccc2cc(C(=O)C3CCCN(Cc4cnc(C)s4)C3)ccc2c1 (stereo not drawn)	6.8%	-13.7%	16.4µM*	23.1µM*	-65.5*	-25.3%
CN(CCc1ccccc1)C(=O)c1ccc(NC(=O)Cc2cccc(NC(=O)C3CCN(C(=O)C4CCCCC4)CC3)c2)cc1	-2.4%	5.0%	20.6µM*	u	20.5	u
Cc1ccc2[nH]c(=O)c3cc(C(=O)N(C)c4ccccc4C)sc3c2c1	6.3%	-4.5%	10.3µM*	u	u	2.7%
O=C(CCNc1cccc(C(F)(F)F)c1)c1ccco1	-0.8%	-57.3%	16.4µM*	20.6µM*	-3.0	u
CCc1cccc(NC(=O)Cn2c(=O)n(CC3CCC(C(=O)NC)CC3)c(=O)c3sccc32)c1 (stereo not drawn)	x	-17.0%	u	u	x	-33.4%
COc1ccc(-c2nnc(SCC(=O)Nc3ccc(F)cc3)s2)cc1	x	-22.1%	-18.4%	5.0%	x	-14.5%
Cn1ncc2c(NCc3ccccc3)nc(NCCCO)nc21	3.6%	13.1%	11.2%	-8.7%	-24.6	4.9%
Cc1nn(C)c(Cl)c1CN1CCCC(CO)(Cc2cccc(Cl)c2)C1 (stereo not drawn)	1.5%	-0.5%	14.6µM*	14.6µM*	-4.2	-16.4%
